# Assays:
# Assay in all cases: DAPPL (digital affinity profiling via proximity ligation, sequencing); 10 mM Tris-HCl pH 7.5, 50 mM NaCl, 1 mM DTT, 4% glycerol, room temperature, 30 min; GST-TFs on glutathione beads, 16-mer random dsDNA library, 0.1% formaldehyde crosslink after washing; high values mean tight binding
# Conditions in all cases: protein: recombinant; tags: N-terminal GST; dsDNA, one strand shown
# FLI1 = target: T1, FLI1 (Homo sapiens, UniProt Q01543 1-452)
# T1 sequence: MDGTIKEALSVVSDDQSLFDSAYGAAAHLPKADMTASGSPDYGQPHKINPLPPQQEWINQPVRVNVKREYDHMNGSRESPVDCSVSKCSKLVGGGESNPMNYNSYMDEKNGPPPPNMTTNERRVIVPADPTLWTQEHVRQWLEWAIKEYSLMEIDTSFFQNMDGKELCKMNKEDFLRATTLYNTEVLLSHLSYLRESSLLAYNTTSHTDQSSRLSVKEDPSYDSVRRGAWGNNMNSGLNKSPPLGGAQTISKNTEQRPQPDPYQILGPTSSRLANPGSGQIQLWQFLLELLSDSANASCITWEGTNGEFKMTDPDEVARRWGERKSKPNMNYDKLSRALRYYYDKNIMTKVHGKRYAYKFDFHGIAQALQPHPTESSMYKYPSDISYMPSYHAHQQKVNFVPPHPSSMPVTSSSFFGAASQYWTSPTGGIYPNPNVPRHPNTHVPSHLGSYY
# In short: (§1)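 Pools were built from human transcription factors expressed in yeast as GST fusions, captured on glutathione beads and DNA-barcoded, along with a tag-only sample. Incubation with 200 nmole of a 16-mer random double-stranded DNA library lasted 30 min at room temperature in Tris/NaCl/DTT/glycerol buffer, and was followed by washing, 0.1% formaldehyde crosslinking, proximity ligation, PCR amplification and Illumina NextSeq500 sequencing. Binding signal is the quotient of each hexamer's read frequency for a factor and its frequency for the tag-only sample.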
# ELK1 = target: T2, ELK1 (Homo sapiens, UniProt P19419 1-428)
# T2 sequence: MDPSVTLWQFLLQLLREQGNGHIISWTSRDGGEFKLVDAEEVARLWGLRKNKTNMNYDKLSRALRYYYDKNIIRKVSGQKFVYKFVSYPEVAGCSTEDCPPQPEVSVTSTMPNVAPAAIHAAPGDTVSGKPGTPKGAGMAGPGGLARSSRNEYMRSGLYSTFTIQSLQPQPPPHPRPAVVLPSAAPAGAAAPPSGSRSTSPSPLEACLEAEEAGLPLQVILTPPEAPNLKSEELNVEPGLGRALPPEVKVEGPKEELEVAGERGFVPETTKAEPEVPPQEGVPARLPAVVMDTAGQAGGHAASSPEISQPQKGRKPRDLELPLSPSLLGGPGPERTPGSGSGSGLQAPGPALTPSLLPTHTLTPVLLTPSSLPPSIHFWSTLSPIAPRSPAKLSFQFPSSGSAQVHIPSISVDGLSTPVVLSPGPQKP
# In short: as §1
# GABPA = target: T3, GABPA (Homo sapiens, UniProt Q06546 1-454)
# T3 sequence: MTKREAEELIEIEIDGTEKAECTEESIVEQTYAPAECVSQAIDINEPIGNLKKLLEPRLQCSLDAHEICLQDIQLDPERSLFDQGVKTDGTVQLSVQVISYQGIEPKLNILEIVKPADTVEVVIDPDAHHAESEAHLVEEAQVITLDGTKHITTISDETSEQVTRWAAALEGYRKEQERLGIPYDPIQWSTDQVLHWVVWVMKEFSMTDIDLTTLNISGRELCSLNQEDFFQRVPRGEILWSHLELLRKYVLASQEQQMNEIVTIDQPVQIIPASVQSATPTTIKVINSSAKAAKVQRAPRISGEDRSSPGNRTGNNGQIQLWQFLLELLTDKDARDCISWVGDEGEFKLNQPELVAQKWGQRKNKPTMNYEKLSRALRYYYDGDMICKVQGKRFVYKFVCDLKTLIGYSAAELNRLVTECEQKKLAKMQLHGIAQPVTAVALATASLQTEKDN
# In short: as §1
# ERG = target: T4, ERG (Homo sapiens, UniProt P11308 1-479)
# T4 sequence: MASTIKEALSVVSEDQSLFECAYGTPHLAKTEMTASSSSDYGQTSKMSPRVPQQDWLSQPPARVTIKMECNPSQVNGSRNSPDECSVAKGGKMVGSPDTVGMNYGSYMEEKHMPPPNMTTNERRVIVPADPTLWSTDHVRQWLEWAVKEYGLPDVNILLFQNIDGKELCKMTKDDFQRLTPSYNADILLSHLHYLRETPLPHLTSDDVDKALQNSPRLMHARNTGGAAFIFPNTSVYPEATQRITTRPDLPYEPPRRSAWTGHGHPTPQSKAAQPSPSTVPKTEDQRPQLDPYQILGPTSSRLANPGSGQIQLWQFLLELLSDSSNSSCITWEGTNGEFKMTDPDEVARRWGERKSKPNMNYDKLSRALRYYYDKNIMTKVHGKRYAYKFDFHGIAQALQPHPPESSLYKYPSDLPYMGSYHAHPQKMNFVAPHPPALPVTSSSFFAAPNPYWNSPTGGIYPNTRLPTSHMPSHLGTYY
# In short: as §1
# ELF1 = ELF1 (Homo sapiens, UniProt P32519 1-619)
# In short: as §1
# EHF = target: T5, EHF (Homo sapiens, UniProt Q9NZC4 1-300)
# T5 sequence: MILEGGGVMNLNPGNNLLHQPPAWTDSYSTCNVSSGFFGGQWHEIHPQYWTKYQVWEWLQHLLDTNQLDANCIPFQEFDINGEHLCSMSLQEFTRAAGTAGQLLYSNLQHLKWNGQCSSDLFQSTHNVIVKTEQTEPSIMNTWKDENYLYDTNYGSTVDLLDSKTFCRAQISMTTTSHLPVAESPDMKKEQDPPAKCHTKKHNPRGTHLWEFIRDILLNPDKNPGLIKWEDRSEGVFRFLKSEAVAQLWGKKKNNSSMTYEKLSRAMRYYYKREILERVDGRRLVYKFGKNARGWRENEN
# In short: as §1
# SPI1 = SPI1 (Homo sapiens, UniProt P17947 1-270)
# In short: as §1
# SPIB = SPIB (Homo sapiens, UniProt Q01892 1-262)
# In short: as §1
# ELK3 = target: T6, ELK3 (Homo sapiens, UniProt P41970 1-407)
# T6 sequence: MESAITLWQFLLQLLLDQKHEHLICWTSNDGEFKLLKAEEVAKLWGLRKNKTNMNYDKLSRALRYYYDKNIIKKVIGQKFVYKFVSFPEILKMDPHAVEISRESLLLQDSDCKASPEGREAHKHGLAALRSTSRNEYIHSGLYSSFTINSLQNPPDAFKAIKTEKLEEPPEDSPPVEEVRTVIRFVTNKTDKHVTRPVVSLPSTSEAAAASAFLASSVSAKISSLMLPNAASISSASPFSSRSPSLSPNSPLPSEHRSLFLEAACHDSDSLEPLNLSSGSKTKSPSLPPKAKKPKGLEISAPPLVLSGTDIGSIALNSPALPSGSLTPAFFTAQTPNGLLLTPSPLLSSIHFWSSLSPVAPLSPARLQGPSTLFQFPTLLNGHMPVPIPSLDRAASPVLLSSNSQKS
# In short: as §1
# FEV = target: T7, FEV (Homo sapiens, UniProt Q99581 1-238)
# T7 sequence: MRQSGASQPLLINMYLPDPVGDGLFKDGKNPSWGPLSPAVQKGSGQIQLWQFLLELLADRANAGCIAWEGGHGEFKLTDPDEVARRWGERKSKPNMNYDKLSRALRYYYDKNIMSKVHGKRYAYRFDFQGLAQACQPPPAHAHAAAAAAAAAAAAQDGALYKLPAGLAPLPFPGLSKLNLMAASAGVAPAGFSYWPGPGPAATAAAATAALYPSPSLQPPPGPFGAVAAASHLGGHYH
# In short: as §1
# ETV5 = ETV5 (Homo sapiens, UniProt P41161 1-510)
# In short: as §1
# SPIC = target: T8, SPIC (Homo sapiens, UniProt Q8N5J4 1-248)
# T8 sequence: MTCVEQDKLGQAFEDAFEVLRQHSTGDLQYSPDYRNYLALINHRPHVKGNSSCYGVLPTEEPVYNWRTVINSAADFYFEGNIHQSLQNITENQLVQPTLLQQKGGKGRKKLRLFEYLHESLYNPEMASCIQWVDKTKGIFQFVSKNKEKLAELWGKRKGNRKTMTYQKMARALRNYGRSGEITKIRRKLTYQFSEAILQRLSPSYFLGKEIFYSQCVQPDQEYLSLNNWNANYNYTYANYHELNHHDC
# In short: as §1
# ELF4 = ELF4 (Homo sapiens, UniProt Q99607 1-663)
# In short: as §1
# ELK4 = target: T9, ELK4 (Homo sapiens, UniProt P28324-2 1-405)
# T9 sequence: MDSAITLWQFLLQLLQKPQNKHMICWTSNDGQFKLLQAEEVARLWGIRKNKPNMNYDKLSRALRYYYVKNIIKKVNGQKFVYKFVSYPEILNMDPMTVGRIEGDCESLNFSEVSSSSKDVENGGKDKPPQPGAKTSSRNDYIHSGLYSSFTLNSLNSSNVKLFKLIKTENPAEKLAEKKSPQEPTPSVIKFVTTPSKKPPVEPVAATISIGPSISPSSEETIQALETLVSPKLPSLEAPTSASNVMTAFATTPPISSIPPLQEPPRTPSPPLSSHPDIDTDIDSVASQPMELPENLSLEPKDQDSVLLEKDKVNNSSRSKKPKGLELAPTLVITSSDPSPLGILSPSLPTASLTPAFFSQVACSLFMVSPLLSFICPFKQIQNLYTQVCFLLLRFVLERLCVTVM
# In short: as §1
# ETV2 = target: T10, ETV2 (Homo sapiens, UniProt O00321 1-342)
# T10 sequence: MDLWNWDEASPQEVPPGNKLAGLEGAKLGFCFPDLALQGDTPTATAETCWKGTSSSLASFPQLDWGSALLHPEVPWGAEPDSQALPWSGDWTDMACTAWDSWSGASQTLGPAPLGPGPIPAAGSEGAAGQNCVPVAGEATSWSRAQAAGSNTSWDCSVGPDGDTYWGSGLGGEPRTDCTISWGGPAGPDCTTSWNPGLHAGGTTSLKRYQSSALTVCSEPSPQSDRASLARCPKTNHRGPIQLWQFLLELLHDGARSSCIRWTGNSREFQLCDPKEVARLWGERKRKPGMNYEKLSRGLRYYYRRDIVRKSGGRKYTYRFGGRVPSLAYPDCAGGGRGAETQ
# In short: as §1
# ELF3 = target: T11, ELF3 (Homo sapiens, UniProt P78545 1-371)
# T11 sequence: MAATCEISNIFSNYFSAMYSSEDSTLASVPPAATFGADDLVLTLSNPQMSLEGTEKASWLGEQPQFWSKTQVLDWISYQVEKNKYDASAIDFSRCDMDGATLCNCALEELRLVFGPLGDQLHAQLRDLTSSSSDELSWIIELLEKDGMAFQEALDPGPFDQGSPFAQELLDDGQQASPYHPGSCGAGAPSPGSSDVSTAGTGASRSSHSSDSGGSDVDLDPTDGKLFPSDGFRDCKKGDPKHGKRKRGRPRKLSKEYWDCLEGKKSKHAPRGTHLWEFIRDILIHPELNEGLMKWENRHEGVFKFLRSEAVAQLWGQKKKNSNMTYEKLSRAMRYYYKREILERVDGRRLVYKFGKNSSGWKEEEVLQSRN
# In short: as §1
# ETV1 = ETV1 (Homo sapiens, UniProt P50549 1-477)
# In short: as §1
# Chain of ELF4 (Q99607 whole entry): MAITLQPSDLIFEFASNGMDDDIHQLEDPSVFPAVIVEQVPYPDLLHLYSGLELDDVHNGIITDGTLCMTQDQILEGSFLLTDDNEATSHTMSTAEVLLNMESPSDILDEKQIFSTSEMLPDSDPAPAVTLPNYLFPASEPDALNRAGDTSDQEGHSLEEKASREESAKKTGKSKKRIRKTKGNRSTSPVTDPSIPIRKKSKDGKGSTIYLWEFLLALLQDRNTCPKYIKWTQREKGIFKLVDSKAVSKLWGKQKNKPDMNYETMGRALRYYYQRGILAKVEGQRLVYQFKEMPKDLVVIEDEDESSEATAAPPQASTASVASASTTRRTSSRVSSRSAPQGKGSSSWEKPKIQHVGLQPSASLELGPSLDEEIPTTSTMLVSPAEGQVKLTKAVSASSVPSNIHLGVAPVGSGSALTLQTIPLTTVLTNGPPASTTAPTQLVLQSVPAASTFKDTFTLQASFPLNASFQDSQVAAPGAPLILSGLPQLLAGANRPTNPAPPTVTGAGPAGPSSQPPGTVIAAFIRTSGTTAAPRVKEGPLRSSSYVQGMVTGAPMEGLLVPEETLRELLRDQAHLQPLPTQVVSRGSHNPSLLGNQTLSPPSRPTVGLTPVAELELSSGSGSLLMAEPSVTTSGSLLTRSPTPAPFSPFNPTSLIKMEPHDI
# Chain of ETV1 (P50549 whole entry): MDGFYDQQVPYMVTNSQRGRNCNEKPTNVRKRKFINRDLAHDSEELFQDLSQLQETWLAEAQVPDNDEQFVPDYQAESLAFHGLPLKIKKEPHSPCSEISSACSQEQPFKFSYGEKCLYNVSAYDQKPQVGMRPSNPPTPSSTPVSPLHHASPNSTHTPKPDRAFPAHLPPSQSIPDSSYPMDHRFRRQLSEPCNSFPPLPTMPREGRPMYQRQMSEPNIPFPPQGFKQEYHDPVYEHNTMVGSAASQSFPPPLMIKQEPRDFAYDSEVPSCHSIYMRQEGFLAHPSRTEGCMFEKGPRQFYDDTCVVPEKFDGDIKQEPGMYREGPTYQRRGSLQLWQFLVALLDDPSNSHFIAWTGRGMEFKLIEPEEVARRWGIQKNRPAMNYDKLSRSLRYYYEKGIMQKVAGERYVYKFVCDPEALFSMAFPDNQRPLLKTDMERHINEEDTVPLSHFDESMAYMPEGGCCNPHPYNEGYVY
# Chain of ELF1 (P32519 whole entry): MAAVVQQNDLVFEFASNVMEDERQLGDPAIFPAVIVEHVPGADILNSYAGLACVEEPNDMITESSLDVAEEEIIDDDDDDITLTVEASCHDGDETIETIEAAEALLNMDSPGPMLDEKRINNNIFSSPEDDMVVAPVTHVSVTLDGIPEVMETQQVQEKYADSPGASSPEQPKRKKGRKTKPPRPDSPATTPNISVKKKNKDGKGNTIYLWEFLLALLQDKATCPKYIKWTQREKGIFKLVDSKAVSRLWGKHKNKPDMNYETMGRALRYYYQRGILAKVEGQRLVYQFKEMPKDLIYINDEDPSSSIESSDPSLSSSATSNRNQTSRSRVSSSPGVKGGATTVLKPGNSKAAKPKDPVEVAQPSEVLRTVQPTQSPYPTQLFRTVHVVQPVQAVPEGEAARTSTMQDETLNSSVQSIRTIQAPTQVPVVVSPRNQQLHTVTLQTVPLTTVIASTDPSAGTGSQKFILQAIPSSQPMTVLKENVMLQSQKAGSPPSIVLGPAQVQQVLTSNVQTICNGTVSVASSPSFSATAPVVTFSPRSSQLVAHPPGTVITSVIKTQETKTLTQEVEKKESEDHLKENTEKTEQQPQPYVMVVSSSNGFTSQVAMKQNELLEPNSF
# Chain of SPIB (Q01892 whole entry): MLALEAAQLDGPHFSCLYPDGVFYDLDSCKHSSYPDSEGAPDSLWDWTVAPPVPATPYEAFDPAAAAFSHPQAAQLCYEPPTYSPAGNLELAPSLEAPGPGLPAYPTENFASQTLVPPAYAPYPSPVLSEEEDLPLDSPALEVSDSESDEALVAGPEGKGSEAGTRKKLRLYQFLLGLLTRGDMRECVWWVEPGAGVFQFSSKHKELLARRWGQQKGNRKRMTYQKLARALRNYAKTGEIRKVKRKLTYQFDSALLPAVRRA
# Chain of ETV5 (P41161 whole entry): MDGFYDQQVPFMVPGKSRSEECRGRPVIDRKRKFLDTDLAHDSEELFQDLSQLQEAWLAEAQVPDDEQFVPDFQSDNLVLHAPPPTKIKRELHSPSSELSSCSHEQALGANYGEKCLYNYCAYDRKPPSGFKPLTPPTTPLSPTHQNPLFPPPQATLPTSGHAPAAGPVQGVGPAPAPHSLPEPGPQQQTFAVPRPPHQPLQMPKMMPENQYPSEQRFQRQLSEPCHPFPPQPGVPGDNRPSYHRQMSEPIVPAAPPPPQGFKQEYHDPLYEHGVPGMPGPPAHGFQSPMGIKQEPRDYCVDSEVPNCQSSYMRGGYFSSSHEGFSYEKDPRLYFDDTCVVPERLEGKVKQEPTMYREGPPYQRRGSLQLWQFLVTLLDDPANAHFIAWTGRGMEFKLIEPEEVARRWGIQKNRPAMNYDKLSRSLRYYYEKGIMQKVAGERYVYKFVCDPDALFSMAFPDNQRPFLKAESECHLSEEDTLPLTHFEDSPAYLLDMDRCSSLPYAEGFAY
Sequence,binding signal (FLI1),binding signal (ELK1),binding signal (GABPA),binding signal (ERG),binding signal (ELF1),binding signal (EHF),binding signal (SPI1),binding signal (SPIB),binding signal (ELK3),binding signal (FEV),binding signal (ETV5),binding signal (SPIC),binding signal (ELF4),binding signal (ELK4),binding signal (ETV2),binding signal (ELF3),binding signal (ETV1)
GATGCG,"1.07 fold enrichment (6-mer frequency, TF over GST control)","1.14 fold enrichment (6-mer frequency, TF over GST control)","1.16 fold enrichment (6-mer frequency, TF over GST control)","1.16 fold enrichment (6-mer frequency, TF over GST control)","1.11 fold enrichment (6-mer frequency, TF over GST control)","1.16 fold enrichment (6-mer frequency, TF over GST control)","1.14 fold enrichment (6-mer frequency, TF over GST control)","1.19 fold enrichment (6-mer frequency, TF over GST control)","1.1 fold enrichment (6-mer frequency, TF over GST control)","1.15 fold enrichment (6-mer frequency, TF over GST control)","1.14 fold enrichment (6-mer frequency, TF over GST control)","1.24 fold enrichment (6-mer frequency, TF over GST control)","1.14 fold enrichment (6-mer frequency, TF over GST control)","1.32 fold enrichment (6-mer frequency, TF over GST control)","1.16 fold enrichment (6-mer frequency, TF over GST control)","1.11 fold enrichment (6-mer frequency, TF over GST control)","1.06 fold enrichment (6-mer frequency, TF over GST control)"
CCTCAC,"1.29 fold enrichment (6-mer frequency, TF over GST control)","1.3 fold enrichment (6-mer frequency, TF over GST control)","1.26 fold enrichment (6-mer frequency, TF over GST control)","1.22 fold enrichment (6-mer frequency, TF over GST control)","1.22 fold enrichment (6-mer frequency, TF over GST control)","1.28 fold enrichment (6-mer frequency, TF over GST control)","1.28 fold enrichment (6-mer frequency, TF over GST control)","1.21 fold enrichment (6-mer frequency, TF over GST control)","1.33 fold enrichment (6-mer frequency, TF over GST control)","1.27 fold enrichment (6-mer frequency, TF over GST control)","1.25 fold enrichment (6-mer frequency, TF over GST control)","1.11 fold enrichment (6-mer frequency, TF over GST control)","1.31 fold enrichment (6-mer frequency, TF over GST control)","1.16 fold enrichment (6-mer frequency, TF over GST control)","1.24 fold enrichment (6-mer frequency, TF over GST control)","1.2 fold enrichment (6-mer frequency, TF over GST control)","1.27 fold enrichment (6-mer frequency, TF over GST control)"

# From paper PMC7862700, “An all-to-all approach to the identification of sequence-specific readers for epigenetic DNA modifications on cytosine”
